BJeLR lethal: BJeLR cell viability loss. BJeLR (HRASV12) viability, CellTiter-Glo ATP luminescence, 48 h. inhibition, % (no concentration beside the values). 300,000 tested, 0.17% active. AID 1554; in the data active means inhibition above about 50%
CCHF vOTU inh-1: CCHFV vOTU protease inhibition; Pep-AMC fluorescence; inhibition, % at 11.5 µM; 370,000 tested, 0.55% active; AID 651958; in the data active means inhibition above about 30%
Mtb betalactam: beta-lactam sensitization of Mtb H37Rv | M. tuberculosis H37Rv growth with meropenem, percent inhibition | inhibition, % at 25 µM | 330,000 tested, 0.27% active;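 further: growth measured after seven days incubation then overnight dye step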
RecA intein inh: inhibitors of M. tuberculosis RecA intein splicing. P9WHJ3. cell-free RecA intein splicing, fluorescence. inhibition, % (concentration not given with the values). 290,000 tested, 0.75% active. AID 2221; in the data active means inhibition above about 30%
Target sequence (P9WHJ3 whole entry, looked up): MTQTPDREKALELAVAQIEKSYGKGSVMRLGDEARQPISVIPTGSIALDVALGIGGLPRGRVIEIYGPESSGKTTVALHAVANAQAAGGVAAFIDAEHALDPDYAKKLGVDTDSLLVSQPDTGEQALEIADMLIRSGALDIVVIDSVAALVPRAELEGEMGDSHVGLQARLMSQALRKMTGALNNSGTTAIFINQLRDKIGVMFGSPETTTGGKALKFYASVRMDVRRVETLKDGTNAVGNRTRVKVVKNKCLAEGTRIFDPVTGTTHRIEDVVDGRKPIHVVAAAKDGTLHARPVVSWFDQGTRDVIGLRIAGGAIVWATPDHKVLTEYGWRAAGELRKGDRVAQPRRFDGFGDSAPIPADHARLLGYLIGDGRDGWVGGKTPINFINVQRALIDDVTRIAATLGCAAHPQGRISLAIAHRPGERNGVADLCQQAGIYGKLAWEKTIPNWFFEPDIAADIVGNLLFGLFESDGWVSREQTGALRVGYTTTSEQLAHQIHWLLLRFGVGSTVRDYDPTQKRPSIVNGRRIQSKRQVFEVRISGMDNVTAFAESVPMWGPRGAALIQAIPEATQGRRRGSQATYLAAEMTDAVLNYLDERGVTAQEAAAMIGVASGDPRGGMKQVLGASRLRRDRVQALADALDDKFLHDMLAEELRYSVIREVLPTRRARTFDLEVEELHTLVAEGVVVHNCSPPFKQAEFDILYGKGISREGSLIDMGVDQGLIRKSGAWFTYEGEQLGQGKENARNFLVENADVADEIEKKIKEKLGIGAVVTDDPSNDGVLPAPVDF
Y pestis TopoI: inhibitors of Yersinia pestis topoisomerase I; Y. pestis Topo-I cleavage product accumulation, plate reader; activity, % at 10 µM; 360,000 tested, 0.064% active; in the data active means activity above about 50%, passing the limit was not always enough
BioA inh: BioA (M. tuberculosis) enzyme inhibition; purified M. tuberculosis BioA enzyme, plate reader; inhibition, % at 9.99 µM; 360,000 tested, 0.096% active; AID 602481; in the data active means inhibition above about 40%
GFP chromo cs: counter-screen GFP chromophore formation inhibition; shares compounds with RecA intein inh; cell-free GFP chromophore formation, fluorescence; EC50, µM; 2,100 tested, 83% active; AID 434968
CCHF vOTU inh-2: CCHFV vOTU protease inhibition, confirmation; shares compounds with CCHF vOTU inh-1; Recombinant CCHFV vOTU, Pep-AMC fluorescence; inhibition, % at 11.5 µM; 1,900 tested, 17% active; AID 686976; in the data active means inhibition above about 30%
A number is an active result. Compounds with a hit are over-represented: about 1.1% of the library has one in this group of screens. Unless noted, how the calls were made is not given here.

What do the screens show for `CC1=NN(c2ccc(C(=O)O)cc2)C(=O)/C1=C\c1ccc(OC(=O)c2cccs2)cc1`?
CCHF vOTU inh-1: 55; Mtb betalactam: inactive; RecA intein inh: 93; Y pestis TopoI: inactive; GFP chromo cs: 2.6; CCHF vOTU inh-2: inactive

Results for COc1cc(/C=C(\C#N)c2nc3ccccc3o2)ccc1O ?
BJeLR lethal: inactive; CCHF vOTU inh-1: 33; Mtb betalactam: inactive; RecA intein inh: 34; Y pestis TopoI: inactive; BioA inh: inactive; GFP chromo cs: 17; CCHF vOTU inh-2: inactive

How did O=C(Nc1ccc(C(F)(F)F)cc1)N[C@H]1CC[C@H](CC(=O)N2CCCCC2)O[C@H]1CO do in these assays?
BioA inh: inactive

How did C[C@H](CO)N1C[C@H](C)[C@H](CN(C)C(=O)NC2CCCCC2)Oc2c(NC(=O)C3CCCCC3)cccc2C1=O do in these assays?
BioA inh: inactive

Results for CNc1ccc2nc3ccccc3[n+](C)c2c1 ?
BJeLR lethal: inactive; CCHF vOTU inh-1: 102; Mtb betalactam: inactive; RecA intein inh: 45; Y pestis TopoI: inactive; BioA inh: inactive; GFP chromo cs: 17; CCHF vOTU inh-2: 79

Results for COc1ccc(NC(=O)N(C)C[C@H]2Oc3c(NS(=O)(=O)c4ccc(F)cc4)cccc3C(=O)N([C@H](C)CO)C[C@H]2C)cc1 ?
BioA inh: inactive

What do the screens show for `CCOC(=O)C1CCN(C(=O)c2c(C)oc3c2C(=O)c2ccccc2C3=O)CC1`?
BJeLR lethal: inactive; CCHF vOTU inh-1: 61; Mtb betalactam: inactive; RecA intein inh: 69; Y pestis TopoI: inactive; BioA inh: inactive; GFP chromo cs: 4.7; CCHF vOTU inh-2: 46

What do the screens show for `COc1ccc(S(=O)(=O)Nc2ccc3c(c2)[C@@H]2C[C@H](CC(=O)NCC4CC4)O[C@H](CO)[C@@H]2O3)cc1`?
BioA inh: inactive

Results for Cc1ccc(NC2=C(N3CCCCC3)C(=O)c3ccccc3C2=O)cc1 ?
BJeLR lethal: inactive; CCHF vOTU inh-1: 96; Mtb betalactam: inactive; RecA intein inh: 67; Y pestis TopoI: inactive; GFP chromo cs: 9.5; CCHF vOTU inh-2: 85

How did Cc1ccc(S(=O)(=O)N(C)C[C@H]2OCCCC[C@H](C)Oc3ccc(NS(=O)(=O)c4cn(C)cn4)cc3C(=O)N([C@@H](C)CO)C[C@H]2C)cc1 do in these assays?
BioA inh: inactive

Results for O=c1[nH]nc(-c2ccccc2)c2ccccc12 ?
BJeLR lethal: inactive; CCHF vOTU inh-1: inactive; Mtb betalactam: inactive; RecA intein inh: inactive; Y pestis TopoI: inactive; BioA inh: inactive

How did CCOc1cc(/C=C2/C(=O)N(c3ccccc3)N=C2C)ccc1OC(=O)c1ccco1 do in these assays?
BJeLR lethal: inactive; CCHF vOTU inh-1: 68; Mtb betalactam: inactive; RecA intein inh: 78; Y pestis TopoI: inactive; BioA inh: inactive; GFP chromo cs: 2.7; CCHF vOTU inh-2: inactive

Results for Cn1cnc([N+](=O)[O-])c1S(=O)(=O)Oc1ccccc1 ?
CCHF vOTU inh-1: inactive; Y pestis TopoI: inactive; BioA inh: inactive

Results for Cc1oc2c(c1C(=O)N1CCC(C)CC1)C(=O)c1ccccc1C2=O ?
BJeLR lethal: inactive; CCHF vOTU inh-1: 32; Mtb betalactam: inactive; RecA intein inh: 79; GFP chromo cs: 8.5; CCHF vOTU inh-2: inactive

What do the screens show for `O=C(NCCCn1ccnc1)c1ccc(S(=O)(=O)N2CCCCCC2)cc1`?
BJeLR lethal: inactive; CCHF vOTU inh-1: inactive; Mtb betalactam: inactive; RecA intein inh: inactive; Y pestis TopoI: inactive

What do the screens show for `O=C(O)CSc1cc(NS(=O)(=O)c2ccc(Br)cc2)c2ccccc2c1O`?
BJeLR lethal: inactive; CCHF vOTU inh-1: 114; Mtb betalactam: inactive; RecA intein inh: 97; Y pestis TopoI: inactive; BioA inh: inactive; GFP chromo cs: 0.68; CCHF vOTU inh-2: 104

What do the screens show for `CC1OC(Nc2cccc3ccccc23)C(O)C(O)C1O` (stereo unspecified)?
BJeLR lethal: inactive; CCHF vOTU inh-1: 65; Mtb betalactam: inactive; RecA intein inh: 46; Y pestis TopoI: inactive; BioA inh: inactive; GFP chromo cs: inactive; CCHF vOTU inh-2: inactive

How did COc1cc2c(cc1OC)-c1c(OC)c(OC)cc3c1[C@H](C2)N(C)CC3 do in these assays?
BJeLR lethal: inactive; CCHF vOTU inh-1: 89; Mtb betalactam: inactive; RecA intein inh: 34; Y pestis TopoI: inactive; BioA inh: inactive; GFP chromo cs: 22; CCHF vOTU inh-2: 79

What do the screens show for `Cc1ccccc1NC1=C/C(=N\S(=O)(=O)c2cccs2)c2ccccc2C1=O`?
BJeLR lethal: inactive; CCHF vOTU inh-1: 101; Mtb betalactam: inactive; RecA intein inh: 37; Y pestis TopoI: inactive; BioA inh: inactive; GFP chromo cs: 1; CCHF vOTU inh-2: 98

Results for CCC(=O)N(C)C[C@H]1Oc2cc(-c3cccc(C#N)c3)ccc2S(=O)(=O)N([C@H](C)CO)C[C@H]1C ?
BioA inh: inactive

What do the screens show for `O=C(Nc1ccc(F)cc1)c1nc(S(=O)(=O)Cc2ccccc2)ncc1Cl`?
BJeLR lethal: inactive; CCHF vOTU inh-1: inactive; Mtb betalactam: inactive; RecA intein inh: inactive; Y pestis TopoI: inactive; BioA inh: inactive

How did O=[N+]([O-])c1cc(O)c2ncccc2c1 do in these assays?
BJeLR lethal: inactive; CCHF vOTU inh-1: 35; Mtb betalactam: inactive; RecA intein inh: 37; GFP chromo cs: 12; CCHF vOTU inh-2: 52

How did CNC1=C(N(C(C)=O)c2ccc(Br)cc2)C(=O)c2ccccc2C1=O do in these assays?
BJeLR lethal: 51; CCHF vOTU inh-1: 93; Mtb betalactam: inactive; RecA intein inh: 73; Y pestis TopoI: inactive; GFP chromo cs: 13; CCHF vOTU inh-2: 73

How did O=C(O)c1ccc(S(=O)(=O)/N=C2\C=C(Nc3ccccc3F)C(=O)c3ccccc32)cc1 do in these assays?
BJeLR lethal: inactive; CCHF vOTU inh-1: 122; Mtb betalactam: inactive; RecA intein inh: 94; Y pestis TopoI: inactive; BioA inh: inactive; GFP chromo cs: 0.17; CCHF vOTU inh-2: 103

Results for COc1ccc(C2C(C#N)=C(N)OC3=C2C(=O)CC(C)(C)C3)cc1Cn1nc(C)c([N+](=O)[O-])c1C (stereo unspecified) ?
BJeLR lethal: inactive; CCHF vOTU inh-1: inactive; Mtb betalactam: inactive; RecA intein inh: inactive; Y pestis TopoI: inactive

How did COC(=O)c1ccccc1-c1ccc(C(c2c(C)[nH][nH]c2=O)c2c(C)[nH][nH]c2=O)o1 do in these assays?
BJeLR lethal: inactive; CCHF vOTU inh-1: 43; Mtb betalactam: inactive; RecA intein inh: 95; Y pestis TopoI: inactive; GFP chromo cs: 0.45; CCHF vOTU inh-2: inactive

Results for C[C@H](CO)N1C[C@H](C)[C@H](CN(C)C)Oc2cc(C#CC3CCCCC3)ccc2S1(=O)=O ?
BioA inh: inactive

How did CO[C@H]1CN(C)C(=O)c2ccc(NC(=O)C3CCC3)cc2OC[C@H](C)N(Cc2ccncc2)C[C@H]1C do in these assays?
BioA inh: inactive
